Results filed as inconclusive are left out. Unmarked numbers belong to inactive results. Activity calls are given as the source filed them. The call rests on the fitted dose curve; in most records, active means well fitted inhibition curve with a large enough effect; inconclusive means small, poorly fitted or top-dose-only effect; inactive means no such curve, though single readings can be large or run the other way.
Each molecule was assayed on Zika virus NS2B-NS3 protease (linked construct) (assay: Primary screen NINDS Rhodamine qHTS for Zika virus inhibitors (AID 1347160; further: nearly all actives have a fitted effect of over 55% in size)). Conditions: purified NS2B-NS3 protease, Rhodamine110 substrate fluorescence; series mostly up to 57.1 µM; activity change, negative = inhibition: at the top concentration.
Source text: Avindra Nath, Ph.D., National Institute of Neurological Disorders and Stroke (NINDS), Bethesda, MD
Radhakrishnan Padmanabhan, Ph.D., Georgetown University (GU), Washington D.C.
Zika Virus causes congenital defects, including microcephaly and is associated with Guillain-Barre syndrome, eningoencephalitis and myelitis in infected adult. […] Using a target-based approach, we hope to establish a screening paradigm to uncover novel, cell-active NS2B-NS3 protease (Zika Virus) specific inhibitors from NCATS' collection of small molecules using qHTS.
Four assay panel was created to identify potential Zika Virus inhibitors. Namely, (1) GU unlinked NS2B-NS3 AMC tagged protease qHTS, (2) GU unlinked NS2B-NS3 Rhodamine tagged protease qHTS, (3) NINDS linked NS2B-NS3 AMC tagged protease qHTS, (4) NINDS linked NS2B-NS3 Rhodamine tagged protease qHTS. Active compounds were re-acquired and re-screened to confirm inhibition. Inhibitors were further screened against various confirmatory and counterscreens in dose response format.
Early Translation Branch (ETB)
National Center for Advancing Translational Sciences (NCATS), Rockville, MD
National Institute of Health (NIH), Bethesda, Maryland
For the linked assay, Nath lab (NINDS) provided the purified linked NS2B-NS3 protease which is consists of hydrophilic domain of NS2B linked to the NS3 protease domain by a flexible (-[…]-) linker. Control compound aprotinin is obtained from Thermo Scientific (#78432; Waltham, Massachusetts). Rhodamine110 substrate ([N-Cbz]-Nle-Lys-Arg-Arg-Rhod110-Arg-Arg-Lys-Nle-[N-Cbz]) was purchased from either Genscript or Bachem.
1536-well Protease (Rhodamine110 Substrate) Assay:
Briefly, 3 microL of enzyme (25 nM final concentration), in assay buffer (10 mM Tris-HCl pH 8.0 with 0.01% Tween 20) were dispensed into a 1,536-well solid-bottom black plate (Greiner Bio One, Monroe, NC). Twenty-three nL of compounds (final concentration range 7.28 nM to 114 microM) or control Aprotinin (final concentration range 3.47 nM to 114 microM) were transferred via Wako Pin-tool (Wako Automation, Richmond, VA). Samples were incubated (room temperature, protected from light) for 15 minutes followed by a 1 microL Rhodamine110 substrate addition (1.5 microM final concentration). Plates were then immediately read on a ViewLux High-throughput CCD imager (PerkinElmer, Waltham, MA) equipped with FITC fluorescence optics (480(20) nm excitation, 540(25) nm emission), then incubated (room temperature, protected from light) for 15 minutes (~15% conversion). The change in fluorescence intensity over the 15-minute reaction period was normalized against no-inhibitor and no-enzyme controls and the resulting percent inhibition data were fitted to a 4-parameter Hill equation. Aprotinin was used as intraplate control.
On the % scale 0 is the no-effect control and ±100 the full control effect; potency means the concentration at half of the fitted maximal effect.

Compared with `NC(=O)c1cccc2cn(-c3ccc([C@@H]4CCCNC4)cc3)nc12`, `NC(=O)Nc1cc(-c2cccc(F)c2)sc1C(=O)N[C@H]1CCCNC1` is higher in “activity change, negative = inhibition” value: 61.2% for the first, 97.6% for the second.

Compared with `O=C(Nc1cn[nH]c1-c1nc2ccc(CN3CCOCC3)cc2[nH]1)NC1CC1`, `Fc1cc(-c2cccc3ncc(-c4cnn(C5CCNCC5)c4)nc23)cc(F)c1CN1CCOCC1` is higher in “activity change, negative = inhibition” value: 23.8% for the first, 173% for the second.

Compared with `COc1cc2c(Nc3ccc(NC(=O)c4ccccc4)cc3)ncnc2cc1OCCCN1CCOCC1`, `CNC(=O)CN1CCC(Oc2cc3c(Nc4cccc(Cl)c4F)ncnc3cc2OC)CC1` is lower in “activity change, negative = inhibition” value: 38.2% for the first, 1.35% for the second.

Compared with `CCN(CC)CCNC(=O)c1ccc2nc(-c3ccccc3)c(-c3ccc(CN4CCC(n5c(=O)[nH]c6ccccc65)CC4)cc3)nc2c1`, `COC(=O)c1ccc2c(C(=Nc3ccc(N(C)C(=O)CN4CCN(C)CC4)cc3)c3ccccc3)c(O)[nH]c2c1` is lower in “activity change, negative = inhibition” value: 242% for the first, -9.33% for the second.

Going from `Cc1cn(-c2cc(NC(=O)c3ccc(C)c(Nc4nccc(-c5cccnc5)n4)c3)cc(C(F)(F)F)c2)cn1` to `CC(C)Nc1cc(C(F)(F)F)cc2nc(NC(=O)c3cccnc3)nn12`, the “activity change, negative = inhibition” value rises from -6.93% to 17.7%.

First: C[C@@H]1COC(Nc2ccc3ncnc(Nc4ccc(OCc5nccs5)c(Cl)c4)c3c2)=N1
Second: COc1cc2c(Oc3ccc4[nH]c(C)cc4c3F)ncnc2cc1OCCCN1CCCC1
The “activity change, negative = inhibition” value of the first is lower: -9.13% for the first, 322% for the second.

Going from `Nc1nccc(Oc2ccc(NC(=O)c3c[nH]cc(-c4ccc(F)cc4)c3=O)cc2F)c1Cl` to `Clc1cccc(-n2nnnc2NCc2ccccc2Oc2ccccn2)c1Cl`, the “activity change, negative = inhibition” value rises from -12.3% to 23.1%.

Going from `Cn1c2ccccc2c2c3c(c4c5ccccc5n(CCC#N)c4c21)CNC3=O` to `CC(C)c1cc(-c2n[nH]c(=O)n2-c2ccc3c(ccn3C)c2)c(O)cc1O`, the “activity change, negative = inhibition” value falls from 23.9% to -18.7%.

Compared with `CC(C)c1cnn2c(NCc3ccccc3)cc(N[C@@H](CO)[C@H](O)CO)nc12`, `CN(C)CC(C)(C)CNc1nn2c(-c3ccccc3)nnc2cc1C1CCC1` is higher in “activity change, negative = inhibition” value: 4.36% for the first, 16.9% for the second.

First: C1Cc2[nH]nc(-c3nn[nH]n3)c2C1
Second: Cc1cc(Nc2cc(CN3CCOCC3)c3nc(C)c(Cc4ccc(Cl)cc4F)n3n2)n[nH]1
The “activity change, negative = inhibition” value of the first is higher: 23.9% for the first, 14.5% for the second.

Going from `Cc1c(CN2CCN(S(C)(=O)=O)CC2)sc2c(N3CCOCC3)nc(-c3cnc(N)nc3)nc12` to `Cc1c(Cn2c(C)nc3c(C(=O)O)cc(N4CCOCC4)cc32)cccc1C(F)(F)F`, the “activity change, negative = inhibition” value rises from 8.73% to 9.4%.

Going from `CC1(C)CC(=O)c2c(C(F)(F)F)nn(-c3ccc(C(N)=O)c(NC4CCC(OC(=O)CN)CC4)c3)c2C1` (stereo not given) to `C=CCn1c(=O)c2cnc(Nc3ccc(N4CCN(C)CC4)cc3)nc2n1-c1cccc(C(C)(C)O)n1`, the “activity change, negative = inhibition” value falls from 63.4% to 41.3%.

Compared with `CCCCCN(CCC12CC3CC(CC(C3)C1)C2)C(=O)NCCCc1ccncc1`, `CCCCOc1c(C(=O)c2c(F)cc(C)cc2F)cnc2n[nH]cc12` is lower in “activity change, negative = inhibition” value: 10% for the first, 1.56% for the second.

With `CC(O)C1C(=O)N2C(C(=O)O)=C(SC3CNC(C(=O)N(C)C)C3)C(C)C12` (stereo not given) the “activity change, negative = inhibition” value was 29.7%.

For `C[C@@H](Oc1cc(-c2cnn(C3CCNCC3)c2)cnc1N)c1c(Cl)ccc(F)c1Cl`, the Potency was “inactive”.
`N#Cc1c(O)c2c(-c3ccc(-c4ccccc4O)cc3)csc2[nH]c1=O` was tested, and the Potency was 2.51 µM (active).
With `CCNC(=O)Nc1ccc2ncc(Nc3ccc(C)cc3)nc2n1` the Potency was 35.5 µM (active).
With `Cc1coc2c1C(=O)C(=O)c1c-2ccc2c1CCCC2(C)C` the Potency was 14.1 µM (active).
With `O=C(Nc1cc(C(F)(F)F)cc(C(F)(F)F)c1)c1cc(Cl)ccc1O` the Potency was 7.94 µM (active).

In the case of `COC(=O)Nc1ccc(-c2nc(N3CCOCC3)c3cnn(C4CCN(Cc5cccnc5)CC4)c3n2)cc1`, the “outcome” value was “inactive”.
`CC(C)CC(=O)Nc1n[nH]c2c1CN(C(=O)C1CCN(C)CC1)C2(C)C` was tested, and the “outcome” value was “inactive”.
With `OCCCNc1cc(-c2ccnc(Nc3cccc(Cl)c3)n2)ccn1` the “outcome” value was “inactive”.
`O=C(CCCCCCNC(=O)c1cnc(N(c2ccccc2)c2ccccc2)nc1)NO` was tested, and the “outcome” value was “inactive”.
In the case of `Cc1ccc2nc(NC(=O)CSc3nc4c(c(=O)n3-c3ccccc3)SCC4)sc2c1`, the “outcome” value was “inactive”.

Compared with `c1nc2nc(Nc3ccc(N4CCOCC4)cc3)nc(NC3CCCCC3)c2[nH]1`, `CCn1cc(-c2ccnc3[nH]c(-c4cccc(CN(C)C)c4)cc23)c(-c2ccc(NC(=O)N(C)C)cc2)n1` is lower in “activity change, negative = inhibition” value: 34.9% [at 33.1 µM] for the first, -7.38% [at 33.1 µM] for the second.

Molecule `CC(=O)c1c(C)c2cnc(Nc3ccc(N4CCNCC4)cn3)nc2n(C2CCCC2)c1=O` has an activity change, negative = inhibition of 8.21% [at 4.91 µM].

From PubChem BioAssay (NCATS)
